Results as given in ChEMBL document CHEMBL3988442, “University of Dundee, Small-Polar-MMV Screening Library” (2021).

Tests used:
[1] = target: T1, Aspartate--tRNA(Asp/Asn) ligase (Mycobacterium tuberculosis (strain ATCC 25618 / H37Rv)) (UniProt P9WFW3); experiment: Assay for Asp RNA synthetase-1 from Mycobacterium tuberculosis; format: functional; set-up: scale not given: direction of the effect not stated beside the values; details: 30 µM; note: in the data most compounds retested in dose-response had high values
T1 sequence (whole entry): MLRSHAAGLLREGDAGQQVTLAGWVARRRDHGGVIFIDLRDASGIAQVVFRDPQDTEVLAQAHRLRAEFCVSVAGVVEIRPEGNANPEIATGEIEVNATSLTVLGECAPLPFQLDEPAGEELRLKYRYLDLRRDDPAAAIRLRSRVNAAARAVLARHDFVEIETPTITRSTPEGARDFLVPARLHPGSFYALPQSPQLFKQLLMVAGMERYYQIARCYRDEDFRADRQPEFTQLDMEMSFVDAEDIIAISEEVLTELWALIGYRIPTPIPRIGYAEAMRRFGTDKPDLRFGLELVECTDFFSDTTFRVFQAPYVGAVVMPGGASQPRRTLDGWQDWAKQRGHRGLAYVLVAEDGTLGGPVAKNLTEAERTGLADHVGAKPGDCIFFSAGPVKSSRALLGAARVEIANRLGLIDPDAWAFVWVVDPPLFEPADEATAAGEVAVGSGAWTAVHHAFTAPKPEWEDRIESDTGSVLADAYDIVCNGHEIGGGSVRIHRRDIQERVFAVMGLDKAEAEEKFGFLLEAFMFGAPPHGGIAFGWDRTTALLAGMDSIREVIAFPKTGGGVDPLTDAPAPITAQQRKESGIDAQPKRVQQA

[2] = target: Shiga toxin 2 (Escherichia coli O157:H7) (UniProt P09385+P09386); experiment: E. coli 0.157:H7 Shiga Toxin SOP - stx2 screening assay; format: functional; set-up: scale not given: direction of the effect not stated beside the values; details: 30 µM

## CCN1CCC(NC(=O)CN2CCCCC2Cn2cc(C)cn2)CC1 (configuration not stated)
[1]
  Percent Effect: -0.102%
[2]
  Percent Effect: -21.7%

## Cc1nc(CN2C(=O)COC3(CCN(Cc4nccs4)CC3)C2C)cs1 (configuration not stated)
[1]
  Percent Effect: -2.21%
[2]
  Percent Effect: -29.4%

## Cc1nc(C)n(CC2CN(c3ncccn3)Cc3nccn3C2)n1 (configuration not stated)
[1]
  Percent Effect: -0.127%
[2]
  Percent Effect: 11.6%

## Cc1noc2ncc(C(=O)N(CC3CCOC3)C3CC3)cc12 (configuration not stated)
[1]
  Percent Effect: 2.12%
[2]
  Percent Effect: 24.4%

## Cc1c[nH]c(CN(C)c2nc(C3CCCC3)nc3c2cnn3C)n1
[1]
  Percent Effect: 0.0557%
[2]
  Percent Effect: -4.38%

## CCc1ccc(CN2CC[C@H]3C[C@H](c4nnc(C)[nH]4)O[C@@H]3C2)o1
[1]
  Percent Effect: 0.228%
[2]
  Percent Effect: 1.93%

## CC(CNC(=O)c1ccccc1Oc1cccnc1)N(C)C (configuration not stated)
[1]
  Percent Effect: -2.89%
[2]
  Percent Effect: -5.12%

## Cc1ccc(S(=O)(=O)Nc2ccc(-n3cccc3C(=O)O)c(C)c2)s1
[1]
  Percent Effect: 4.34%
[2]
  Percent Effect: 18.8%

## CN(C)CC(=O)N1CCC2(CCN(Cc3ccccn3)C2=O)C1 (configuration not stated)
[1]
  Percent Effect: -3.07%
[2]
  Percent Effect: 9.53%

## CCOc1nnc(CN2CCOC(CNc3cccnn3)C2)s1 (configuration not stated)
[1]
  Percent Effect: 4.86%
[2]
  Percent Effect: -50.9%

## O=C(C1CCOCC1)N1C[C@@H]2[C@@H](C1)OCC(=O)N2CC1CC1
[1]
  Percent Effect: 3.77%
[2]
  Percent Effect: -0.921%

## Cc1cc(CN(C)C(=O)c2ccc(Cl)c(S(C)(=O)=O)c2)no1
[1]
  Percent Effect: -2.25%
[2]
  Percent Effect: -3.87%

## COc1ccc(C2=CCN(C(=O)C3CCN(C)C(=O)C3)CC2)cc1 (configuration not stated)
[1]
  Percent Effect: 3.17%
[2]
  Percent Effect: 27.5%

## CNC(=O)[C@H]1C[C@@H]2CN(C(=O)Nc3ccc(F)cc3)C[C@H]1O2
[1]
  Percent Effect: -1.56%
[2]
  Percent Effect: -24.2%

## CCn1nc(C)c(CCNC(=O)C2CCCN(CC(N)=O)C2)c1C (configuration not stated)
[1]
  Percent Effect: -2.59%
[2]
  Percent Effect: 7.92%

## Cc1cc(CN2CCC(CNC(=O)c3nccc4ccccc34)C2)[nH]n1 (configuration not stated)
[1]
  Percent Effect: 8.37%
[2]
  Percent Effect: -22.4%
